Results as given in PubChem BioAssay (Tox21).
Results filed as inconclusive are left out. Active and inactive are the calls of the source. Unless noted, calls come from the whole dose curve; as a rule, active = well fitted curve in the direction sought with a large enough effect in the repeat runs; inconclusive = weak or mixed curves; inactive = no such curve, though single readings can be large; an effect the other way counts as inactive or inconclusive.

Columns and labels:
[1] = qHTS assay to identify small molecule antagonists of the estrogen related receptor signaling pathway with the pleiotropic PPARgamma coactivator (PGC) from Tox21 10K library - cell viability counter screen (AID 1224840; active = well fitted cell-killing curve with a large enough effect in the repeat runs, not every such curve was filed as active; note: nearly all actives have a fitted effect of over 40% in size)
Procedure, shortened: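 Here the PGC/ERR cells serve as a cytotoxicity control: they are exposed to compounds for 17.5 hours at 37 C, and live-cell signal is quantified using CellTiter-Fluor fluorescence.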

[2] = molecular target: Thyrotropin receptor (Homo sapiens) (UniProt P16473); assay: qHTS assay to identify small molecule agonists of the thyroid stimulating hormone receptor (TSHR) signaling pathway (AID 1224843; calls by dose curve; note: nearly all actives have a fitted effect of over 45% in size)
Thyrotropin receptor (Homo sapiens), sequence (P16473 whole entry, looked up): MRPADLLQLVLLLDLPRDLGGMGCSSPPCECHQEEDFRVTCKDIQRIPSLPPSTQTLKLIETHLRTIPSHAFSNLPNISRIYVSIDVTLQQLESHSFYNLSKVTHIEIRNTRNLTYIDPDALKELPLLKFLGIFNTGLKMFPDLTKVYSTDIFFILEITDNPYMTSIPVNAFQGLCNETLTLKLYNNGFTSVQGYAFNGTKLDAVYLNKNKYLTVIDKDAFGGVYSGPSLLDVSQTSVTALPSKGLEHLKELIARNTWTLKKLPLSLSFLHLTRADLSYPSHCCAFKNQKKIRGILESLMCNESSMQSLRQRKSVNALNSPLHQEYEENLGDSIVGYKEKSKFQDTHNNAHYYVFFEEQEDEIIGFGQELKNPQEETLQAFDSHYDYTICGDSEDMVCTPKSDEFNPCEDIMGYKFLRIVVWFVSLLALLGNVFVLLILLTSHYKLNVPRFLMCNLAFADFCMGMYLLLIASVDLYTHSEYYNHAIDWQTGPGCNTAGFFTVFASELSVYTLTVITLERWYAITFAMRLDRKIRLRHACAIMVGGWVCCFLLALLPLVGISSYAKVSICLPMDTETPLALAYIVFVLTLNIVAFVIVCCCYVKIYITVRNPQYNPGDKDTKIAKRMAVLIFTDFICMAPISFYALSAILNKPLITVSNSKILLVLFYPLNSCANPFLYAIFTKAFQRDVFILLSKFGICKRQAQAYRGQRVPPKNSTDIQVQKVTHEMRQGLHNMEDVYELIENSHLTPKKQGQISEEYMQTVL
Procedure, shortened: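 Screening of the Tox21 10K collection used HEK293 cells engineered with TSHR at 800 cells per well. After a 30-min room-temperature compound exposure, HTRF cAMP reagents were added and fluorescence recorded 1 h later.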

[3] = qHTS assay to identify small molecule agonists of the hypoxia (HIF-1) signaling pathway - cell viability counter screen (AID 1224844; calls by dose curve; note: nearly all actives have a fitted effect of over 50% in size)
Procedure, shortened: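 Multiplexed with the HRE beta-lactamase assay, this viability read used CellTiter-Glo luminescence (30 min, RT) on HRE-bla ME-180 cells treated 17 hrs with compounds in 0.5% dialyzed FBS medium.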

[4] = qHTS assay to identify small molecule agonists of H2AX (AID 1224845; active = well fitted activation curve with a large enough effect in the signal ratio in the repeat runs, not every such curve was filed as active; the % refers to the signal ratio)
Procedure, shortened: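 Phospho-H2AX Ser139 measured by HTRF (ex 320 nm; em 665 and 620 nm) after 24 hr antibody incubation. Compounds, 15 concentrations, 0.76% DMSO, were applied to CHO-K1 cells for 3hr at 37C before lysis.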

[5] = qHTS assay to identify small molecule agonists of the hypoxia (HIF-1) signaling pathway (AID 1224846; active = well fitted activation curve with a large enough effect in the signal ratio in the repeat runs, not every such curve was filed as active; the % refers to the signal ratio)
Procedure, shortened: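 Hypoxia-pathway activation was scored as increased beta-lactamase from an HRE-controlled reporter in ME-180 cells; plated at 2,000 cells per well with 0.5% dialyzed FBS, they were exposed 17 hrs to compounds and then given CCF4-AM.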

[6] = qHTS assay to identify small molecule agonists of H2AX - cell viability counter screen (AID 1224847; calls by dose curve;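 note: wild-type CHO-K1 cells; top concentration of the series differs between compounds; nearly all actives have a fitted effect of over 30% in size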)
Procedure, shortened: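 Counter-screen for viability: CellTiter-Glo ATP luminescence read after 3 h compound treatment (15-point titration, 0.76% DMSO final) of CHO-K1 cells at 37C, with 30 min room-temperature reagent incubation.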

[7] = qHTS RealTime-Glo MT Cell Viability Assay in HepG2 cells - 24 hour (AID 1224867); note: nearly all actives have a fitted effect of over 50% in size
Procedure, shortened: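 Viability was tracked continuously by NanoLuc luminescence from prosubstrate reduced by living HepG2 cells, at successive time points over 40 h of compound exposure. Cells with reagent were preincubated 5 h at 37 °C before compound addition.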

[8] = qHTS RealTime-Glo MT Cell Viability Assay in HEK293 cells - 32 hour (AID 1224868); note: top concentration of the series differs between compounds; nearly all actives have a fitted effect of over 50% in size
Procedure, shortened: (§1)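 Viability tracked continuously by luminescence as live cells reduce a prosubstrate for NanoLuc; HEK293 cells preincubated 5 h, compound-treated at 37 C, and read at 0, 8, 16, 24, 32 and 40 h.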

[9] = A CellTox Green Cytotoxicity Assay to monitor cytotoxicity in HEK293 cells - 0 hour (AID 1224869); note: nearly all actives have a fitted effect of over 50% in size
Procedure, shortened: (§2)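 Seeding of HEK293 cells together with cytotoxicity dye preceded a 5 h incubation at 37 C/5% CO2. Test compounds in DMSO were then added and fluorescence monitored across 40 h.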

[10] = qHTS RealTime-Glo MT Cell Viability Assay in HepG2 cells - 40 hour (AID 1224870); note: nearly all actives have a fitted effect of over 50% in size
Procedure, shortened: (§3)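 Real-time viability: cells seeded at 600 per well together with NanoLuc and cell-permeant prosubstrate, compounds added after 5 h incubation. Luminescence tracked at 0, 8, 16, 24, 32 and 40 h of exposure.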

[11] = A CellTox Green Cytotoxicity Assay to monitor cytotoxicity in HEK293 cells - 40 hour (AID 1224871); note: nearly all actives have a fitted effect of over 45% in size
Procedure, shortened: as §2

[12] = qHTS RealTime-Glo MT Cell Viability Assay in HEK293 cells - 16 hour (AID 1224872)
Procedure, shortened: as §1

[13] = qHTS RealTime-Glo MT Cell Viability Assay in HepG2 cells - 8 hour (AID 1224873); note: nearly all actives have a fitted effect of over 55% in size
Procedure, shortened: as §3

[14] = qHTS RealTime-Glo MT Cell Viability Assay in HEK293 cells - 40 hour (AID 1224874); conditions: RealTime-Glo luminescence; max response: active compounds read low; note: nearly all actives have a fitted effect of over 50% in size
Procedure, shortened: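 Tox21 screen in HEK293 using RealTime-Glo MT chemistry, with cells and reagent co-dispensed. Luminescence proportional to viable cell number was captured at intervals during 40 h compound exposure at 37 C.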

[15] = A CellTox Green Cytotoxicity Assay to monitor cytotoxicity in HEK293 cells - 24 hour (AID 1224875); note: nearly all actives have a fitted effect of over 45% in size
Procedure, shortened: as §2

[16] = A CellTox Green Cytotoxicity Assay to monitor cytotoxicity in HepG2 cells - 16 hour (AID 1224876); note: nearly all actives have a fitted effect of over 45% in size
Procedure, shortened: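 Nonlytic assay: viable cells exclude the dye, so fluorescence scales with cell death. HepG2 at 600 cells/well, compounds added after 5 h, signal read across 40 h.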

[17] = qHTS assay to identify small molecule antagonists of the estrogen related receptor signaling pathway with the pleiotropic PPARgamma coactivator (PGC) from Tox21 10K library (AID 1224841; call rule not given here)
Procedure, shortened: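 Each well held 2,000 PGC/ERR cells, pre-incubated six hours (37 C, 5% CO2). Test substances in DMSO were added by pin tool and left for 18 h at 37 C before luciferase detection by One-Glo.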

[18] = qHTS assay to identify small molecule agonists of the estrogen related receptor signaling pathway with the pleiotropic PPARgamma coactivator (PGC) from Tox21 10K library (AID 1224842); note: nearly all actives have a fitted effect of over 15% in size
Procedure, shortened: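 Luminescence from One-Glo (30 min, room temperature) measured after PGC/ERR cells had 18 h at 37 C with pinned compound (23 nL in DMSO). Cells had been seeded at 2,000 per well and pre-incubated 6 h.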

[19] = qHTS assay to identify small molecule antagonists of the estrogen related receptor (ERR) signaling pathway from Tox21 library (AID 1224848); note: nearly all actives have a fitted effect of over 50% in size
Procedure, shortened: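 Antagonist-mode screen of the Tox21 10K library in an NTP-provided ERR reporter cell line; 18 h compound exposure at 37 C, luminescence measured with ONE-Glo.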

[20] = qHTS assay to identify small molecule agonists of the estrogen related receptor (ERR) signaling pathway from Tox21 library (AID 1224849; calls by dose curve; note: nearly all actives have a fitted effect of over 15% in size); conditions: ERR reporter cell line, ONE-Glo luciferase, 18 h; at 92.4 µM (top of the series) unless noted
Procedure, shortened: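 Six hours post-seeding at 37 C/5% CO2, ERR cells receive DMSO-solubilised compounds; after 18 h at 37 C, ONE-Glo reagent is applied and luminescence recorded.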
% is set by controls: 0 for no effect and ±100 for the full control effect.

Cc1ccc(C(=O)O)cc1[N+](=O)[O-]
inactive: outcome [1] | outcome [2] | outcome [3] | outcome [4] | outcome [5] | outcome [6] | outcome [7] | Potency [8] | Potency [9] | outcome [10] | Potency [11] | Potency [12] | outcome [13] | max response [14] 6.44% | Potency [15] | Potency [16]

COC(C)(OC)OC
inactive: outcome [1] | outcome [2] | outcome [3] | outcome [4] | outcome [5] | outcome [6] | outcome [7] | Potency [8] | Potency [9] | outcome [10] | Potency [11] | Potency [12] | outcome [13] | max response [14] 5.48% | Potency [15] | Potency [16]

C/C=C(\C)C(=O)OCCc1ccccc1
inactive: outcome [1] | outcome [17] | outcome [18] | outcome [4] | outcome [5] | outcome [6] | Potency [19] | activity change, positive = activation [20] 9.96% | outcome [7] | Potency [8] | Potency [9] | outcome [10] | Potency [12] | outcome [13] | max response [14] -3.34% | Potency [16]

CCNC(=O)NCc1cccc(Cl)c1
inactive: outcome [1] | outcome [2] | outcome [3] | outcome [4] | outcome [5] | outcome [6] | outcome [7] | Potency [8] | Potency [9] | outcome [10] | Potency [11] | Potency [12] | outcome [13] | max response [14] 0.19% | Potency [15] | Potency [16]

CC(C)C[C@@H]1[C@H](c2ccccc2)OC(=O)N1CCCN1CCCCCC1
inactive: outcome [1] | outcome [17] | outcome [18] | outcome [3] | outcome [5] | outcome [6] | Potency [19] | activity change, positive = activation [20] 0.937% [at 42.5 µM] | Potency [9] | outcome [10] | outcome [13] | Potency [15] | Potency [16]

COC(=O)CCCCC(=O)O
inactive: outcome [1] | outcome [2] | outcome [3] | outcome [4] | outcome [5] | outcome [6] | outcome [7] | Potency [8] | Potency [9] | outcome [10] | Potency [11] | Potency [12] | outcome [13] | max response [14] 8.26% | Potency [15] | Potency [16]

N#CCC(=O)NN
inactive: outcome [1] | outcome [2] | outcome [3] | outcome [4] | outcome [5] | outcome [6] | outcome [7] | Potency [8] | Potency [9] | outcome [10] | Potency [11] | Potency [12] | outcome [13] | max response [14] 1.05% | Potency [15] | Potency [16]

O=Cc1cc2ccccc2o1
inactive: outcome [1] | outcome [2] | outcome [3] | outcome [4] | outcome [5] | outcome [6] | outcome [7] | Potency [8] | Potency [9] | outcome [10] | Potency [11] | Potency [12] | outcome [13] | max response [14] -1.57% | Potency [15] | Potency [16]

CC1(C)[C@H]2CC[C@](C)(C2)[C@H]1O
inactive: outcome [1] | outcome [2] | outcome [3] | outcome [4] | outcome [5] | outcome [6] | outcome [7] | Potency [8] | Potency [9] | outcome [10] | Potency [11] | Potency [12] | outcome [13] | max response [14] -1.99% | Potency [15] | Potency [16]

CCOc1cccc(N)c1
inactive: outcome [1] | outcome [2] | outcome [3] | outcome [4] | outcome [5] | outcome [6] | outcome [7] | Potency [8] | Potency [9] | outcome [10] | Potency [11] | Potency [12] | outcome [13] | max response [14] 2.76% | Potency [16]

O=C1CCC(=O)N1Cl
inactive: outcome [1] | outcome [2] | outcome [3] | outcome [4] | outcome [5] | outcome [6] | outcome [7] | Potency [8] | Potency [9] | outcome [10] | Potency [11] | Potency [12] | outcome [13] | max response [14] 7.58% | Potency [15] | Potency [16]

COC(=O)c1ccccc1C(=O)O
inactive: outcome [1] | outcome [2] | outcome [3] | outcome [4] | outcome [5] | outcome [6] | outcome [7] | Potency [8] | Potency [9] | outcome [10] | Potency [11] | Potency [12] | outcome [13] | max response [14] -0.818% | Potency [15] | Potency [16]

CC/C(C)=N\O[Si](C)(O/N=C(\C)CC)O/N=C(\C)CC
inactive: outcome [1] | outcome [2] | outcome [3] | outcome [4] | outcome [5] | outcome [6] | outcome [7] | Potency [8] | Potency [9] | outcome [10] | Potency [11] | Potency [12] | outcome [13] | max response [14] -3.49% | Potency [15] | Potency [16]

NCC1(Cc2noc(=O)[nH]2)CCCCC1
inactive: outcome [1] | outcome [2] | outcome [3] | outcome [4] | outcome [5] | outcome [6] | outcome [7] | Potency [8] | Potency [9] | outcome [10] | Potency [11] | Potency [12] | outcome [13] | Potency [15] | Potency [16]

N#Cc1cscn1
inactive: outcome [1] | outcome [2] | outcome [3] | outcome [4] | outcome [5] | outcome [6] | outcome [7] | Potency [8] | Potency [9] | outcome [10] | Potency [11] | Potency [12] | outcome [13] | max response [14] 9.48% | Potency [15] | Potency [16]

O=C1CCCCO1
inactive: outcome [1] | outcome [2] | outcome [3] | outcome [4] | outcome [5] | outcome [6] | outcome [7] | Potency [8] | Potency [9] | outcome [10] | Potency [11] | Potency [12] | outcome [13] | max response [14] 1.35% | Potency [15] | Potency [16]
